# The panel holds about 79,000 compounds, 15% with a hit somewhere; the sample as a whole holds those more often. Values without a mark were called inactive. The source made the active and inactive calls. No stated cut-off is given here; in the data, active means growth inhibition above about 70%; inactive means the rest.
# How the values were obtained:
# [1] = NCI Yeast Anticancer Drug Screen. Data for the rad50 strain (AID 155);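 further: 0% = growth of vehicle-only cultures of the same strain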; details: S. cerevisiae rad50 strain growth inhibition; at 50.0 µM; stronger effect = higher value
# Procedure, shortened: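 Vehicle-treated cultures provide the reference for the growth inhibition reported for compound-exposed, repair-deficient yeast.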
# [2] = NCI Yeast Anticancer Drug Screen. Data for the mec2-1 strain (AID 157); details: S. cerevisiae mec2-1 strain, at 50.0 µM, stronger effect = higher value
# Procedure, shortened: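 Each compound was tested on mec2-1 yeast, a strain altered in DNA damage repair or cell cycle control. Growth inhibition is reported relative to vehicle.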
# [3] = NCI Yeast Anticancer Drug Screen. Data for the sgs1 mgt1 strain (AID 161);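 further: 0% = growth of cultures given vehicle only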; details: S. cerevisiae sgs1 mgt1 strain, at 50.0 µM, stronger effect = higher value
# Procedure, shortened: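 Mutant yeast exposed to compound; growth scored against vehicle-only wells.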
# [4] = NCI Yeast Anticancer Drug Screen. Data for the cln2 rad14 strain (AID 165);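 further: 0% = growth equal to vehicle treated cultures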; details: S. cerevisiae cln2 rad14 strain, at 50.0 µM, stronger effect = higher value
# Procedure, shortened: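 Test compounds were added to cln2 rad14 yeast cultures; inhibition of growth was then determined by comparison with vehicle treatment.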
# [5] = NCI Yeast Anticancer Drug Screen. Data for the bub3 strain (AID 167); details: S. cerevisiae bub3 mutant strain, at 50.0 µM, stronger effect = higher value
# Procedure, shortened: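 Mutant yeast screening strain plus compound; vehicle-treated cultures serve as the 0% inhibition reference.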
# [6] = NCI Yeast Anticancer Drug Screen. Data for the mlh1 rad18 strain (AID 175); details: S. cerevisiae mlh1 rad18 strain growth inhibition; at 50.0 µM; stronger effect = higher value
# Procedure, shortened: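 Inhibition values reflect reduced growth of mutant yeast versus vehicle-treated controls following compound exposure; the mutations affect DNA damage repair.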
SMILES,growth inhibition [1],growth inhibition [2],growth inhibition [3],growth inhibition [4],growth inhibition [5],growth inhibition [6]
O=[N+]([O-])c1ccccc1N=Nc1ccc(O)cc1O,35.4%,21.1%,31.9%,-23.4%,10.7%,39.2%
S=C(Nc1ccccc1)N1CCCCC1,-2.8%,1.25%,-10.2%,-39.3%,2.4%,-8.4%
C=C[Si](OC(C)=O)(OC(C)=O)OC(C)=O,27.2%,-13.2%,0.85%,14.7%,13.7%,1.65%
C/C(O)=C(\C=N\C(N)=S)C(=O)Nc1ccccc1,-4.6%,-8.1%,-23.9%,-0.55%,-2.45%,3.7%
CNC(=O)c1ccccc1CC1(O)c2ccccc2Oc2ccccc21,0.4%,-13.5%,9.05%,0.7%,-9.25%,-8.55%
C=CCNc1ccccc1,31.2%,4.35%,7.55%,-36.6%,17.6%,13.7%
Cc1cc(=O)n(-c2ccc(F)cc2)[nH]1,-5.15%,-14.1%,22.1%,2.8%,50.6%,12.1%
CCCCCCCCCCCCCCCCC1CC(=O)OC1=O (centres undefined),-4.35%,-12.2%,5.9%,4.3%,-11.3%,4.55%
COc1ccccc1NC(=O)c1cc2cc(Br)ccc2cc1O,34.8%,41.1%,55.7%,41.6%,49%,34.2%
CCOc1ccc(I)cc1,10.9%,11.8%,-17.5%,36.8%,-0.75%,-11.7%
CCOC(=O)C(O)C(O)C(=O)OCC (centres undefined),21.4%,-15.8%,-29.3%,-16.7%,-2.85%,7.85%
CN(C)CCN(C)CC(C)(C)C(=O)/C=C/c1ccc(Cl)cc1,27.9%,3%,9%,-2.65%,19.7%,31.8%
CSc1[nH]c(=O)ncc1F,4.15%,4.1%,3.2%,-4.15%,-2.3%,-7.45%
CC1(C)Nc2cccc3c(N=Nc4ccc(N=Nc5ccccc5)c5ccccc45)ccc(c23)N1,-50.5%,-38.1%,-27%,-2.2%,-5.2%,-74.6%
O=C1OC(c2ccc(F)cc2)CC1CN1CCOCC1 (centres undefined),0.45%,12.6%,30.6%,27.3%,24.3%,38.5%
CO[C@H]1C[C@@H]2CC[C@@H](C)[C@@](O)(O2)C(=O)C(=O)N2CCCC[C@H]2C(=O)O[C@H]([C@H](C)C[C@@H]2CC[C@@H](O)[C@H](OC)C2)CC(=O)[C@H](C)C=C(C)[C@@H](O)[C@@H](OC)C(=O)[C@H](C)C[C@H](C)/C=C/C=C/C=C1C,88.8% (active),91.2% (active),89.8% (active),85.2% (active),89.1% (active),89.4% (active)
CCCCN(CCCC)CCCO,-14.4%,-24.5%,-11.3%,-27.7%,-2.7%,-21.1%

SMILES,growth inhibition [1],growth inhibition [2],growth inhibition [3],growth inhibition [4],growth inhibition [5],growth inhibition [6]
Nc1ccccc1SC(CC(=O)c1ccccc1)c1c(Cl)cccc1Cl (centres undefined),-11.5%,-9.65%,2.1%,1.75%,2.85%,16.7%
CCc1nn(Cc2ccccc2)c2nc(C)c(CCc3ccccc3)c(Cl)c12,-6.85%,-4.6%,-0.45%,2.6%,7.35%,-2.75%
OCc1cccc2ccccc12,27.6%,25.9%,13.9%,-27.4%,3.6%,24.5%
Cc1cc(C(C)(C)C)cc(C)c1Br,-1.85%,-0.85%,-9.25%,-15.3%,0.15%,-1.65%
C#CCSc1nnnn1-c1ccc(Br)c(C)c1,14.8%,1.3%,34.5%,22.3%,32.6%,7.1%
CCCCCCCCCCCCCC(=O)Oc1ccc[nH]c1=O,-12.2%,-19.6%,-15.9%,11%,0.65%,0.7%
COC(=O)C(C)Oc1ccc(OC#N)cc1 (centres undefined),-21.3%,-14.1%,8.9%,-3%,6.25%,23.5%
CCOC(=O)c1[nH]c(C)c(C(C)=O)c1C,-0.45%,-22.5%,9%,-10.5%,-27%,-8.15%
O=[N+]([O-])c1cccc2nsnc12,63.5%,30.6%,53.8%,16.6%,-8.15%,43.6%
O=[N+]([O-])c1ccc(N=Nc2ccc(O)c3ccccc23)cc1,13.3%,1.45%,21.9%,16.6%,-25.2%,-9.35%
O=[N+]([O-])c1ccc(CO)cc1,0.15%,0.35%,8.85%,6.75%,22.1%,4.1%
Cc1cc2nc(CC(=O)c3ccccc3)c(=O)[nH]c2cc1C,15.7%,0.95%,13.3%,9.4%,-15.7%,31.3%
Oc1ccc(Cc2ccccc2)c2cccnc12,-27.7%,-8.6%,-12.7%,-19.4%,-17.1%,34.6%
Cc1cc(C(O)(c2ccc(Nc3ccccc3)cc2)c2ccc(Nc3ccc(S(=O)(=O)O)cc3)cc2)ccc1N (centres undefined),-44.5%,-46%,-9.6%,-16.1%,-36.6%,-34.6%
NCCC(=O)c1ccc(Cl)cc1,45.4%,-10.4%,6.8%,4.45%,-9.6%,19.8%
NC(C(=O)O)c1ccc([N+](=O)[O-])cc1 (centres undefined),-0.45%,-14.1%,8.8%,7.25%,-0.4%,-14.7%
C#CC(C(C)C)N(CCO)CCCC (centres undefined),11.2%,4.55%,8.3%,7.35%,26.7%,16%

# From PubChem BioAssay (NCI)
